The values below come from PMC4336329 (PLoS ONE, 2015).

Among all 310,000 compounds or so, about 14,000 (4.5%) showed an effect of 50% or more. The effect is printed as a negative number. For the sample, strong results were picked, then their nearest neighbours and some compounds at random.
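Note: peak tail current of the secondary pulse compared with the same well before compound.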

Sequence of human ether-à-go-go-related gene (hERG) potassium channel (Q12809 whole entry, looked up): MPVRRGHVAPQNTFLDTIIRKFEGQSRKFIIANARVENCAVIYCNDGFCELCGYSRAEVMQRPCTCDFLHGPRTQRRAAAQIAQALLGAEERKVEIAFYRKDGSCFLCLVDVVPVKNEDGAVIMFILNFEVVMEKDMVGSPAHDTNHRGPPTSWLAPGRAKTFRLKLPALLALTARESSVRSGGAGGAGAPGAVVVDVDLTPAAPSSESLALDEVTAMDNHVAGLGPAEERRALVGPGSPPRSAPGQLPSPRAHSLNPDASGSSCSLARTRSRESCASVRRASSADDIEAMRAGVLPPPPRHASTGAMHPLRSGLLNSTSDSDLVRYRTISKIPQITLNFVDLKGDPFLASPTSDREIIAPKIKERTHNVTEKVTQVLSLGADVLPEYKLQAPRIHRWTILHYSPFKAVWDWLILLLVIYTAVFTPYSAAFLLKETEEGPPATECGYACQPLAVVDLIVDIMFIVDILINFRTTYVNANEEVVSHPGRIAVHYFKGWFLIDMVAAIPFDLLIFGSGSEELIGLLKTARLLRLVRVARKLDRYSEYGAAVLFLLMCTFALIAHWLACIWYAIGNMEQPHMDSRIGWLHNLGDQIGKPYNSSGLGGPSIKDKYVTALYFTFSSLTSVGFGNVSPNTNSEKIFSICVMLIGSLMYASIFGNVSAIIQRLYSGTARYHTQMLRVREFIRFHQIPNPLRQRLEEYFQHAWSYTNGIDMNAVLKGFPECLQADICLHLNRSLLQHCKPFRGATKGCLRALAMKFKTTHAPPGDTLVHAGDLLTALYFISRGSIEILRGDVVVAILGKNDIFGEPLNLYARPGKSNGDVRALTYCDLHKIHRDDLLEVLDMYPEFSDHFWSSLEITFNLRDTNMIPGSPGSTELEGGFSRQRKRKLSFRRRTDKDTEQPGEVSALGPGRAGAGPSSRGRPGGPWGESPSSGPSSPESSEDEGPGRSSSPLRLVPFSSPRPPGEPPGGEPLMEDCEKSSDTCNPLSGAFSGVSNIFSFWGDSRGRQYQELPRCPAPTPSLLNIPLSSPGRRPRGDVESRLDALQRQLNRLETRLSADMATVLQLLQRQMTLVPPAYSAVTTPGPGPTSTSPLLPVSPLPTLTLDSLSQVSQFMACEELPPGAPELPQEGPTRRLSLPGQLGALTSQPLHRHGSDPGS

This test has as its target human ether-à-go-go-related gene (hERG) potassium channel (human, UniProt Q12809). As to the kind of experiment: primary screen, population patch clamp on CHO cells stably expressing hERG; higher = less effect of the substance.
Take `CCN(CC)CCP(=O)(c1ccccc1)c1ccccc1`: the “hERG current change (%, negative = inhibition) at 10uM” value is -15.2%.
Regarding `Cc1ccc(CSCCNC(=O)CN(c2cc(C)ccc2C)S(C)(=O)=O)cc1`, the “hERG current change (%, negative = inhibition) at 10uM” value is -23.5%.
To `Cc1cc(Nc2ccc(F)cc2C)n2ncnc2n1` belongs -4.78%; to `Cc1ccc(-c2nn(C)c(=O)c3ccccc23)cc1S(=O)(=O)NCCN1CCOCC1`, -2.69%.
In the case of `Cc1onc(-c2c(Cl)cccc2Cl)c1C(=O)N1CCc2ccccc21`, the “hERG current change (%, negative = inhibition) at 10uM” value was -19.9%.
To `COC(=O)C1=CN(Cc2ccccc2)C=C(C(=O)OC)C1c1cc(F)ccc1F` belongs -12.6%; to `COc1ccc(-c2cc(C(=O)N/N=C(\C)c3cccnc3)c3ccccc3n2)cc1`, 8.87%.
To `CCOc1cc(CNCCN2CCOCC2)ccc1OCc1ccccc1Cl.Cl` belongs -41.8%.
Under `C=CCn1c(O)c(N=NC(=O)CNC(=O)c2ccco2)c2ccccc21` stands -4.55%; under `COc1cc(/C=N\NC(=O)c2ccc(C)nc2)ccc1OC(=O)c1cccc(F)c1`, -8.51%.
`O=C(NCCCN1CCCC1)c1ccc(CS(=O)(=O)c2c(Cl)cccc2Cl)o1`: the “hERG current change (%, negative = inhibition) at 10uM” value is -10.5%.
To `NC(=O)c1ccc2c(c1)OCCO2` belongs 6.04%.
On to `Cc1cc(C)cc(OCC(=O)N/N=C/c2ccco2)c1`, for which the “hERG current change (%, negative = inhibition) at 10uM” value is recorded as 37.4%.
To `O=C(/C=C/c1cccc(Cl)c1)NCCN1CCOCC1` belongs -14.7%; to `CC(C)OC(=O)c1c(N)n(Cc2ccco2)c2nc3ccccc3nc12`, -31.4%; to `Cc1ccc(-c2cc(C(=O)NCCCN3CCOCC3)no2)cc1`, -30.8%.
Regarding `COCCCNC(=O)Cn1cc2c(n1)CCC(C)C2` (stereo not drawn), the “hERG current change (%, negative = inhibition) at 10uM” value is reported as 1.99%.
For `CCC(C)CCN1C(Nc2ccccc2)=NC[C@@H]1C` (stereo partly drawn), the “hERG current change (%, negative = inhibition) at 10uM” value is listed as -4.88%.
Turning to `CN(CC(=O)Nc1ccc(F)c(F)c1F)C(=O)c1ccc(-n2cncn2)cc1`, the “hERG current change (%, negative = inhibition) at 10uM” value was -63.8%.
On to `Cc1ccc(/C=C2\OC(=O)c3ccccc32)cc1`, for which the “hERG current change (%, negative = inhibition) at 10uM” value is 14.9%.
Under `O=[N+]([O-])c1ccc(CN2CCOCCOCCOCC2)cc1` stands -59.1%.
Under `COc1ccccc1C1CC(c2ccc(NS(C)(=O)=O)cc2)=NN1C(=O)c1ccccc1` (stereo not drawn) stands -50.9%.
As for `Cc1ccc(N(CC(=O)N2CCCCC2)S(=O)(=O)c2ccc(C)cc2)cc1`, the “hERG current change (%, negative = inhibition) at 10uM” value is -20.9%.
Under `CCN1CCN(c2ccc(S(=O)(=O)N3CCCCC3)cc2NC(=O)Cc2c(F)cccc2Cl)CC1` stands -8.09%.
As for `COc1ccc(C[C@@H]2CN3C(=NC[C@@H]3C)N2C[C@H](C)NC(=O)CCC2CCCCC2)cc1`, the “hERG current change (%, negative = inhibition) at 10uM” value was -67.4%.
To `Nc1nc(NCCc2ccccc2)nc(NCc2ccccc2)c1[N+](=O)[O-]` belongs 20.4%; to `CC(Cc1ccccc1)NCC(=O)Nc1cc(N(C)C)nc2ccccc12.O=C(O)C(=O)O` (stereo not drawn), -77.1%.
As to `CCN(CC)CCCNC(=O)c1cc2c(-c3ccc(Cl)cc3)nn(C)c2s1`, the “hERG current change (%, negative = inhibition) at 10uM” value is given as -59.9%.
`C=CCN(CC=C)S(=O)(=O)c1ccc(NC(=S)NC(=O)/C=C/c2cccc3ccccc23)cc1`: the “hERG current change (%, negative = inhibition) at 10uM” value stood at 1.52%.
To `CCCSc1nc2c(c(=O)n(C)c(=O)n2C)n1Cc1ccc(C)cc1` belongs -3.8%; to `Cc1ccc(C(=O)N(C)CCOc2ccccc2)cc1S(=O)(=O)N1CCOCC1`, -15.6%; to `CCN(CC)CCN(C(=O)c1ccc2c(c1)OCCO2)c1nc2cc3c(cc2s1)OCO3.Cl`, -67.3%.
Regarding `COc1ccc(-c2[nH]ncc2CN2CCCN(C(=O)c3ccco3)CC2)cc1F`, the “hERG current change (%, negative = inhibition) at 10uM” value was -55.2%.
To `CCC(C)c1ccccc1NC(=O)C(C)N(C)Cc1cccc(OC)c1.O=C(O)C(=O)O` (stereo not drawn) belongs 11.8%; to `CC(=O)Nc1ccc(OCC(O)CN2CCN(c3ccc(C)c(Cl)c3)CC2)cc1` (stereo not drawn), -27.7%; to `CCN1CCN(c2ccc(NC(=O)c3ccc(F)cc3)cc2Cl)CC1`, -75.6%.
Under `CCc1ccc(NC(=O)c2ccc3c(=O)n4c(nc3c2)CCCCC4)cc1` stands -46.8%; under `COc1ccc(N2CC(C(=O)OCC(=O)Nc3ccccc3C)CC2=O)cc1` (stereo not drawn), 15.6%.
To `O=C(N/N=C/c1ccncc1)c1cccc(NC(=O)c2ccccc2Cl)c1` belongs -2.33%; to `O=C1CCC(C(=O)NCCN2C(=O)S/C(=C\c3cccnc3)C2=O)=NN1`, 2.26%.
`COc1ccc(C(c2oc(CO)cc(=O)c2O)c2oc(CO)cc(=O)c2O)cc1OC`: the “hERG current change (%, negative = inhibition) at 10uM” value is 14.3%.
Under `O=C(COC(=O)c1ncc(Cl)c(Cl)c1Cl)NC1CCCCCC1` stands 19%; under `O.c1ccc2c(CN3CCN(C4CCCCC4)CC3)c[nH]c2c1`, -18.2%.
As to `COC(=O)CCC(=O)NC1CC(C)(C)Cc2c1cnn2-c1ccccc1` (stereo not drawn), the “hERG current change (%, negative = inhibition) at 10uM” value was -12%.
On to `COc1ccc(C2C3=C(CC(C)(C)CC3=O)Oc3ncn(CCCn4ccnc4)c(=N)c32)cc1` (stereo not drawn), for which the “hERG current change (%, negative = inhibition) at 10uM” value is listed as -16.6%.
As for `OC(COc1cccc2ccccc12)CN1CCN(c2ccccc2)CC1` (stereo not drawn), the “hERG current change (%, negative = inhibition) at 10uM” value is -33.2%.
To `Cc1cc(C)c(C(=O)N2CCCC(N3CCN(c4cccc(C(F)(F)F)c4)CC3)C2)o1` (stereo not drawn) belongs -52.1%; to `O=C1N(c2ccccc2)C[C@@H]2C[C@@H](c3cccs3)N3CCC[C@@]123`, -11.5%; to `O=C(CCCc1ccccc1)c1ccccc1`, 18.5%.
To `OCCCNCc1cccc2ccccc12` belongs -15.8%.
In the case of `COc1ccc(CN2CCCC(C(=O)c3ccc4c(c3)OCO4)C2)c(F)c1` (stereo not drawn), the “hERG current change (%, negative = inhibition) at 10uM” value is reported as -64.2%.
To `NNC(=O)c1oc2nc(-c3ccccc3)cc(-c3ccco3)c2c1N` belongs 0.558%.
For the molecule `Cc1cc(C)nc(S/C=C/C(=O)c2ccccc2F)n1`, the “hERG current change (%, negative = inhibition) at 10uM” value amounted to 5.02%.
To `CC(=O)C1C2c3ccccc3OC1(C)N=c1s/c(=C/c3cn(C)nc3C)c(=O)n12` (stereo not drawn) belongs -0.454%; to `CN1C(=O)NC(c2ccccc2[N+](=O)[O-])C2=C1CCCC2=O` (stereo not drawn), 10.1%.
Under `O=C(CN(C(=O)c1csnn1)c1cccc(F)c1)NCc1ccc2c(c1)OCO2` stands -7.22%.
To `Fc1ccccc1-c1[nH]ncc1-c1nnnn1-c1ccccc1` belongs 5.39%; to `Cc1ccc(C(c2nnnn2Cc2cccs2)N2CCN(Cc3ccc4c(c3)OCO4)CC2)cc1` (stereo not drawn), -75.3%.
For the molecule `CCN(CC)CCNc1ncnc2c1sc1nc(N3CCOCC3)c3c(c12)CCCC3`, the “hERG current change (%, negative = inhibition) at 10uM” value is listed as -32.8%.
Under `CC(C)(C)CN1CCN(Cc2cccnc2)CC1CCO` (stereo not drawn) stands 13.6%; under `O=C(Cn1c(CO)nc2ccccc21)Nc1ccccc1Cl`, 25.1%; under `Cl.O=C(COc1ccc(Cl)cc1Cl)NCCCn1ccnc1`, -38.6%.
As for `Cc1nc(N2CCOCC2)c2c3c(sc2n1)CCC3`, the “hERG current change (%, negative = inhibition) at 10uM” value is listed as 10.4%.
Under `COc1cc2ccccc2cc1C(=O)Nc1ccccc1N1CCN(S(C)(=O)=O)CC1` stands 6.35%; under `Cc1ccc(/C=C2\Oc3c(ccc(O)c3CN3CCN(C)CC3)C2=O)cc1`, -15%; under `CCOC(=O)c1cnc2ccc(OCC)cc2c1NCc1ccccc1`, -40.3%.
Consider `Cc1ccc(NC(=O)COc2ccc(-n3ccnc3)cc2)cc1Cl`, for which the “hERG current change (%, negative = inhibition) at 10uM” value is -33.6%.
Under `O=C(Nc1ccc(OC(F)(F)F)cc1)c1ccc(S(=O)(=O)N2CCOCC2)o1` stands -53.7%; under `CCN1CCCC1CNC(=O)Cn1cccc1C(=O)c1ccccc1` (stereo not drawn), -3.53%; under `Cc1ccc(C)c(NC(=S)N2CCN(c3cccc(C(F)(F)F)c3)CC2)c1`, 7.13%.
For `CCCCCCNc1cc(C)oc(=O)c1C(C)=O`, the “hERG current change (%, negative = inhibition) at 10uM” value was -34.2%.
To `O=[N+]([O-])c1ccccc1/C=C/C=N/n1c(-c2ccc(Cl)cc2)n[nH]c1=S` belongs 17.5%; to `COC(=O)c1cc(C(=O)N2CCN(c3cccc(Cl)c3)CC2)cc([N+](=O)[O-])c1`, -59%.
Under `CSc1nc2sc(-c3ccccc3)cc2c(=O)n1N` stands 17.4%; under `CC(=O)Nc1ccc(S(=O)(=O)N2CCC3(CC2)CC(=O)c2ccccc2O3)cc1`, -36.6%; under `COc1ccc(S(=O)(=O)N2CCOCC2)cc1NC(=O)COC(=O)C1CCC1`, -6.23%.
Regarding `Br.CCn1c(=N)n(CC(=O)c2ccc(Br)s2)c2ccccc21`, the “hERG current change (%, negative = inhibition) at 10uM” value was -69.3%.
As for `CNC(=S)NNC(=O)c1cccn(Cc2cccc(C(F)(F)F)c2)c1=O`, the “hERG current change (%, negative = inhibition) at 10uM” value is 22.2%.
Regarding `O=C(c1ccco1)N1CCN(Cc2nc3ccccc3c(=O)n2-c2ccc(F)cc2)CC1`, the “hERG current change (%, negative = inhibition) at 10uM” value came to -18.8%.
To `COc1ccc(C(CNC(=O)CSc2ccccc2F)N2CCOCC2)cc1` (stereo not drawn) belongs 10.7%.
To `COC(=O)c1cccc(C(=O)N2CCC(CO)(Cc3ccccc3Cl)CC2)c1` belongs -23.1%; to `CCOC(=O)C(C(=O)Nc1ccc(C)cc1)C1CCCCC1` (stereo not drawn), 0.407%.
On to `O=C(CSc1nnc(CNc2ccccc2)o1)N1CCN(C(=O)c2ccco2)CC1`, for which the “hERG current change (%, negative = inhibition) at 10uM” value came out at -17.3%.
To `Cc1c(C(=O)N(Cc2cccs2)C2CCS(=O)(=O)C2)oc2ccccc12` (stereo not drawn) belongs -50.2%; to `CCN(CC)CCCn1c2c(c(SCC(=O)Nc3nc4ccccc4s3)nc1=O)CCC2`, -71.2%.
Regarding `COCCCNCCCOc1ccc(C(C)(C)c2ccccc2)cc1.O=C(O)C(=O)O`, the “hERG current change (%, negative = inhibition) at 10uM” value is on record as -19.9%.
To `Cc1ccc2sc(N3CCN(CCNC(=O)c4ccco4)CC3)nc2c1C.Cl` belongs -58.2%; to `O=C(NC(=S)Nc1ccccc1N1CCCC1)c1cccs1`, 7.27%.
To `Cc1ccc(S(=O)(=O)NC(C)(C)CN2CCNCC2)cc1` belongs -9.34%; to `COc1ccc(S(=O)(=O)Cc2ccc(C(=O)NCC(OC)OC)o2)cc1`, 17.4%.
